Source: PubChem BioAssay AID2391 (Southern Research Specialized Biocontainment Screening …, 2010)
The campaign covered roughly 310,000 compounds. About 410 (0.13%) were called active. Inconclusive results (about 2%) are left out. No rule for the calls is given here. A selection follows. Measured potencies and affinities stand elsewhere.

test: RSV antiviral activity via CPE protection, HEp-2 cells, primary 10 µM value included (AID 2391); conditions: RSV-induced CPE inhibition, at 10 µM, hits give high values

CPE inhibition, inactive:
COc1ccc(S(=O)(=O)N2CCCCC2)cc1C(=O)N1CCCCCC1 1.11%, CC1Cc2ccccc2N1C(=O)COC(=O)c1ccc(Br)o1 (stereo unspecified) -0.89%, Cc1ccc(NC(=S)N2CCC(O)CC2)c(C)c1 3.11%, Cc1cccc(C)c1NC(=O)CN(C)CC(=O)c1c(N)n(Cc2ccccc2)c(=O)n(C)c1=O 0.19%, Cc1ccc2nc(C)cc(C(=O)OCC(=O)Nc3c(C)n(C)n(-c4ccccc4)c3=O)c2c1 2.74%, Cc1c(NC(=O)COC(=O)c2cc(-c3cccc4ccccc34)nc3ccccc23)c(=O)n(-c2ccccc2)n1C 1.88%, COc1ccc(/C=N/NC(=O)Cc2ccc(Cl)cc2)cc1OC 1.07%, CN(C)c1ccc(NC2=C(Cl)C(=O)c3ccccc3C2=O)cc1 -2.87%, COc1ccc(NC2=C(NC(C)=O)C(=O)c3ccccc3C2=O)cc1 -0.06%, CCC1=NN2C(=N)/C(=C\c3cccn3-c3ccc(C)c(C)c3)C(=O)N=C2S1 15.3%, CCC1=NN2C(=N)/C(=C\c3cccn3-c3ccc(C)cc3C)C(=O)N=C2S1 16.1%, c1ccc(-n2cc(CN3CCCC3)c(-c3ccc4c(c3)OCO4)n2)cc1 5.52%, Cc1ccc(NC(=O)c2sc(N)nc2-c2ccc([N+](=O)[O-])cc2)cc1C -0.73%, Cc1ccccc1C(=O)NC(C)C(c1cccs1)N1CCOCC1 (stereo unspecified) -0.28%, Cc1nn(-c2ccccc2)c2nc(N)c(C#N)c(-c3ccc(O)c(O)c3)c12 39.2%, Cc1nn(-c2ccc(F)cc2)c2nc(N)c(C#N)c(-c3ccc(O)c(O)c3)c12 0.04%, Cc1ccc(C)c2c1cc(C)c1nnc(SCC(=O)NCc3ccc4c(c3)OCO4)n12 2.14%, CCOC(=O)/C(C#N)=C/c1c(N2CCN(c3ccc(OC)cc3)CC2)nc2c(C)cccn2c1=O 7.79%, Cc1ccc(N2CC(O)Cn3c2nc2c3c(=O)n(C)c(=O)n2C)cc1 (stereo unspecified) 0.84%, Cc1csc(NC(=O)CSc2nnc(C)c(=O)n2N)n1 -0.18%, NNC(=O)c1[nH]c(-c2ccccc2)cc1-c1ccccc1 0.95%, O=C1c2ccccc2C(Nc2ccc3c(c2)OCO3)N1Cc1ccc2c(c1)OCO2 (stereo unspecified) 13.8%, O=C1c2ccccc2C(Nc2ccccc2)N1Cc1ccc2c(c1)OCO2 (stereo unspecified) 8.65%, C/C=C/C(=O)Nc1nnc(-c2ccccc2C)s1 0.32%, CCOc1cccc(C(=O)Nc2ccccc2C(=O)N2CCN(C)CC2)c1 -0.42%, CC(CC(=O)Nc1nccs1)c1ccccc1 (stereo unspecified) -0.09%, COc1cc2c(cc1OC)CN(C(=O)c1cccc(S(=O)(=O)N(C)C)c1)CC2 1.79%, O=C(c1cccc(S(=O)(=O)N2CCc3ccccc32)c1)N1CCc2ccccc2C1 7.22%, O=C(C1CC(=O)N(c2ccc(F)cc2)C1)N1CCOCC1 (stereo unspecified) 3.24%, Cn1c(O)c(/C=C2\C=Nc3ccccc32)sc1=Nc1ccc(C(=O)O)cc1 1.42%, C/C(=N\NC(=O)c1ccc(NS(=O)(=O)c2cccs2)cc1)c1ccncc1 3.91%, C/C(=N\NC(=O)c1ccc(NS(=O)(=O)c2cccs2)cc1)c1ccccc1 -0.3%, CC(C)=CCCC(C)CN1CCC(n2nccc2NC(=O)c2ccc3c(c2)OCO3)CC1 (stereo unspecified) -0.22%, O=C(NCc1ccco1)c1ccc2c(=O)n(-c3ccccc3)c(=O)n(Cc3cccc(F)c3)c2c1 0.67%, COCCCNC(=O)c1ccc(Cn2c(=O)c3ccccc3n(Cc3ccccc3C)c2=O)cc1 1.4%, O=C(NCc1ccco1)c1ccc(Cn2c(=O)c3ccccc3n(Cc3cccc(Cl)c3)c2=O)cc1 18.6%, N#Cc1ccccc1Cn1c(=O)n(Cc2ccc(C(=O)NCc3ccco3)cc2)c(=O)c2ccccc21 2.54%, COCCCNC(=O)c1ccc(Cn2c(=O)c3ccccc3n(Cc3cc(C)ccc3C)c2=O)cc1 1.91%, O=C(CCCn1c(=O)c2sccc2n(Cc2ccc(F)cc2)c1=O)NCc1ccco1 -0.44%, O=C(NCc1ccco1)c1ccc(Cn2c(=O)c3ccccc3n(Cc3cccc(F)c3)c2=O)cc1 4.05%, N#Cc1ccccc1Cn1c(=O)n(Cc2ccc(C(=O)NCc3ccco3)cc2)c(=O)c2sccc21 2.1%, CCN1CCCC1CNC(=O)Cn1ncc2c(=O)oc3ccc(C)cc3c21 (stereo unspecified) 2.08%, Cc1ccccc1/C=N\NC(=O)c1ccc(Cn2cccn2)o1 1.85%, O=c1nc2ccccc2c2n1CC(CN1CCN(c3ccc(F)cc3)CC1)N2 (stereo unspecified) -0.72%, CCCOc1ccccc1C1NC(=O)NC(C)=C1C(=O)OCCOCC (stereo unspecified) -0.41%, CCC(C)c1ccccc1NC(=S)Nc1cccnc1 (stereo unspecified) 3.94%, Cc1ccc(N2C(=O)N(C(C)C)C(C)(C)CC2(C)O)cc1 (stereo unspecified) 2.14%, O=C(c1cccc(Cl)c1)C1CCCN(C(=O)c2ccoc2)C1 (stereo unspecified) -0.58%, O=c1cc(-c2ccc(O)c(O)c2)oc2cc(O)c(C3OC(CO)C(O)C(O)C3O)c(O)c12 (stereo unspecified) 0.47%, O=c1cc(-c2ccc(O)cc2)oc2c(C3O[C@H](CO)[C@@H](O)[C@H](O)[C@H]3O)c(O)cc(O)c12 (stereo partly specified) -1.94%, COc1ccc(OC)c(NC2c3ncccc3C(=O)N2Cc2ccco2)c1 (stereo unspecified) 6.51%, COc1cc(NC2c3ncccc3C(=O)N2Cc2ccco2)cc(OC)c1 (stereo unspecified) 9.47%, O=C1c2cccnc2C(Nc2ccccc2Br)N1Cc1ccco1 (stereo unspecified) 4.55%, O=C1c2cccnc2C(Nc2cccc(F)c2)N1Cc1ccco1 (stereo unspecified) 12%, CCCOc1ccc(CN(C(=O)c2cccc(OC)c2)C2CCS(=O)(=O)C2)cc1 (stereo unspecified) 0.38%, CC(O)CNc1nc2ccccc2n1CC(=O)NCC(F)(F)F (stereo unspecified) 0.4%
